# High-throughput results: PubChem BioAssay, NMMLSC
# Only some compounds are listed: those with a hit (about 1.3% of all), similar ones and a draw of the others.
# AGP1 TOR yeast = modulators of TOR pathway AGP1-GFP in S. cerevisiae; S. cerevisiae AGP1-GFP multiplex flow cytometry, 3 h; GFP as percent of DMSO wells; GFP response vs DMSO, % at 10 µM; 320,000 tested, 0.02% active; AID 2066;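 active = GFP response relative to DMSO above a set limit, near screen average plus 3 SD, cut at about 150% in these data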;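 also: median GFP channel fluorescence of the gated AGP1 strain per well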
# Efflux pump inh = antifungal efflux pump inhibition, Nile Red retention; S. cerevisiae Candida pump triplex; inhibition, % at 10 µM; 330,000 tested, 0.44% active;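 active = plate passing quality check with inhibition over a set limit, or well fluorescence over plate mean plus 4 SD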;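 also: Nile Red retained in pooled yeast measured as flow cytometry median fluorescence; 0% = buffer negative control and 100% = Enniatin B positive control; higher means more Nile Red kept so more efflux inhibition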
# RPL19A TOR yeast = yeast TOR pathway RPL19A-GFP modulation; percent response vs DMSO, % at 10 µM; S. cerevisiae RPL19A-GFP strain, flow cytometry, 3 h; stronger effect = lower value; AID 2025; 330,000 tested, 0.3% active;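 active = percent response vs DMSO below 50%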;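 also: median channel GFP fluorescence of the barcoded RPL19A-GFP strain; ratio of sample median GFP to plate DMSO average so 100% = DMSO; lower means less RPL19A-GFP as with rapamycin TOR inhibition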
# LAP4-GFP MLPCN = yeast TOR pathway LAP4-GFP modulation; S. cerevisiae LAP4-GFP multiplex, flow cytometry GFP, 3 h; median GFP as percent of DMSO wells; GFP response vs DMSO, % at 10 µM; 320,000 tested, 0.34% active;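 active = GFP response vs DMSO above a set limit, about the screen mean plus 3 SD, cut at about 150% in these data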
# CIT2 TOR yeast = alters CIT2-GFP fluorescence in TOR pathway yeast screen. 320,000 tested, 0.065% active. S. cerevisiae CIT2-GFP strain, flow cytometry, 3 h; 100 means same as DMSO wells. GFP response vs DMSO, % at 10 µM;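 active = GFP response relative to DMSO above a set limit, near the screen mean plus 3 SD, cut at about 150% in these data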;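 also: ratio of well median GFP fluorescence to mean of DMSO wells on the plate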
# MEP2-GFP yeast = modulators of TOR pathway MEP2-GFP in S. cerevisiae. S. cerevisiae MEP2-GFP strain, flow cytometry GFP, 3 h; 100% = DMSO control level. GFP response vs DMSO, % at 10 µM. 330,000 tested, 0.51% active. AID 2016;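 active = GFP response versus DMSO above a set limit, roughly screen mean plus 3 SD, cut at about 180% in these data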;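 also: median GFP fluorescence of the barcode-gated MEP2-GFP cells per well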
# Cmpd fluor yeast = flagged as fluorescent in efflux inhibitor counter-screen; shares compounds with Efflux pump inh; S. cerevisiae AD/pABC3, compound fluorescence, flow cytometry; fluorescence ratio to DMSO, % at 10 µM; 1,700 tested, 4% active; AID 588517;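 active = fluorescence ratio to DMSO above its plate's cutoff, the plate mean ratio plus 5 SD, cut at about 210% in these data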;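 also: unstained yeast with no Nile Red so the signal is compound autofluorescence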
# Mdr1 pump inh = Candida Mdr1 efflux pump inhibition; inhibition, % at 10 µM; S. cerevisiae AD/CaMDR1, Nile Red efflux, flow cytometry; 1,700 tested, 1% active; shares compounds with Efflux pump inh; in the data active = inhibition above about 26%;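 also: 0% = DMSO vehicle and 100% = reference inhibitor; higher means more Nile Red retained so more efflux inhibition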
# Cdr2 pump inh = inhibitors of Candida albicans Cdr2 efflux pump | shares compounds with Efflux pump inh | S. cerevisiae AD/CaCDR2, Nile Red retention, flow cytometry | Nile Red retention ratio vs DMSO, % at 10 µM | 1,700 tested, 4% active | AID 588520; in the data active = Nile Red retention ratio vs DMSO above about 190%;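 also: higher ratio means more blocking of Cdr2 efflux of the dye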
# Cdr1 pump inh = blocks the Candida albicans Cdr1 efflux pump in yeast | shares compounds with Efflux pump inh | S. cerevisiae AD/CaCDR1, Nile Red efflux, flow cytometry | inhibition, % at 10 µM | 1,700 tested, 1% active;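 active = inhibition above the screen-wide mean plus twice its standard deviation, cut at about 32% in these data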
# Numbers without * were called inactive; / = no result shown.
SMILES,AGP1 TOR yeast,Efflux pump inh,RPL19A TOR yeast,LAP4-GFP MLPCN,CIT2 TOR yeast,MEP2-GFP yeast,Cmpd fluor yeast,Mdr1 pump inh,Cdr2 pump inh,Cdr1 pump inh
S=C(NCc1ccccc1)N1CCc2ccccc2C1,87.4,0.0,94.4,114.5,74.7,79.1,93.3,0.0,100.1,0.2
COc1cccc(-c2sc3ccccc3c2-c2ccc(OCCN3CCCCC3)cc2)c1,91.8,0.0,88.7,130.2,80.6,99.9,/,/,/,/
COc1ccc(CNC(=O)C(C)n2nc(C)c3c(C)n(-c4ccc(C)cc4)nc3c2=O)cc1 (stereo not given),103.3,-0.3,103.4,99.3,102.9,111.9,104.6,0.1,101.8,0.1
CSc1nc(-c2ccccc2)nc(N2CCOCC2)c1C(C)=O,102.7,-0.1,107.8,102.2,86.4,105.2,97.2,-0.2,103.8,0.0
COC(=O)c1cc(OC)c(OC)cc1NC(=O)c1cc(-c2ccccc2)nc2ccccc12,93.5,0.2,98.1,94.0,94.2,99.2,99.8,-0.1,101.8,0.0
Cc1nc(C)c(CCNC(=O)c2ccc(C(F)(F)F)cc2)s1,96.8,-0.2,94.8,105.2,87.1,94.9,/,/,/,/
COc1cccc(OC)c1C(=O)OCC(=O)NC1CCCCCC1,103.3,0.7,97.6,102.7,93.2,101.1,/,/,/,/
Cc1cc(C)nc(SCc2nnc(SCC(=O)Nc3ccc(C)c(C)c3)n2Cc2ccco2)n1,106.1,1.0*,102.2,87.2,/,98.5,218.9,0.8,99.7,9.3
O=C(COc1ccc(F)cc1)Nc1nnc(C2CC2)s1,106.1,0.0,102.4,96.8,98.4,100.6,106.2,0.0,116.4,-0.1
COc1ccc(NS(=O)(=O)c2cn(C)cn2)cc1,102.6,0.0,94.4,107.3,100.6,95.4,/,/,/,/
COc1ccccc1C(=O)COC(=O)c1ccccc1OCC(=O)Nc1ccc(SC(F)F)cc1,99.7,11.1*,100.4,97.1,106.1,96.2,103.1,0.1,107.2,0.0
CCOc1ccc(NC(=O)CN(C)C(=O)c2cc(S(=O)(=O)N3CCCCCC3)ccc2OC)cc1OCC,107.8,0.3,97.3,106.5,93.9,100.0,/,/,/,/
Cc1sc2ncn(CC(=O)OC(C)C(=O)NC(C)(C)C)c(=O)c2c1C (stereo not given),95.6,-0.1,96.3,97.1,93.2,116.4,/,/,/,/
COc1ccc(/C=C2\SC(=S)N(CCC(=O)NC3=NCCS3)C2=O)cc1OC,95.9,5.5*,99.8,95.8,104.6,96.0,109.0,0.2,110.2,0.0
O=c1c2ccccc2nc(/C=C/c2ccc([N+](=O)[O-])cc2)n1CCCO,101.5,0.1,104.6,110.5,95.6,106.7,/,/,/,/
CC1Oc2ccccc2N(CC(=O)c2ccc(F)cc2)C1=O (stereo not given),108.8,1.1*,104.5,107.5,100.7,102.2,99.8,-0.1,99.7,-0.1
Cc1ccccc1C(=O)Nc1ccnn1C1CCN(Cc2ccc(CO)o2)CC1,98.9,0.1,98.8,92.0,102.0,97.6,/,/,/,/
COc1ccc(-c2sc3ccccc3c2-c2ccc(OCCN3CCCCC3)cc2)cc1,82.5,-0.1,83.6,103.0,79.6,89.4,/,/,/,/
COc1cc([N+](=O)[O-])ccc1NC(=O)NN1CCN(C)CC1,99.5,5.3*,107.8,85.8,105.6,105.5,84.4,0.2,93.2,-0.2
N/C(=N\OC(=O)Cc1cccs1)c1ccc(Cl)cc1,94.4,0.0,95.5,98.8,95.9,97.4,105.0,-0.3,97.2,0.0
Cc1ccc(Nc2c(-c3ccc(N4CCOCC4)cc3)nc3ncccn23)cc1,100.1,0.9*,101.2,97.7,85.6,95.8,107.9,0.0,106.3,0.0
CC(=O)Nc1sc2c(c1C(c1ccc(Cl)cc1)N1CCOCC1)CCCC2 (stereo not given),97.0,1.5*,97.2,93.1,98.0,95.3,105.6,0.0,112.4,0.0
Cn1c(CCNS(=O)(=O)c2ccccc2)nc2cc([N+](=O)[O-])ccc21,96.7,0.1,100.4,97.1,100.9,100.3,/,/,/,/
O=C1/C(=C/c2ccc(F)cc2)SC(=S)N1Nc1ncc(C(F)(F)F)cc1Cl,98.7,0.0,99.1,95.3,99.9,99.2,100.2,-0.2,107.8,-0.1
N#C/C(=C/c1ccc(-c2ccc(S(N)(=O)=O)cc2)o1)C(=O)Nc1ccccc1,93.0,9.7*,102.7,87.2,97.4,98.4,98.2,-0.1,91.4,0.0
SMILES,AGP1 TOR yeast,Efflux pump inh,RPL19A TOR yeast,LAP4-GFP MLPCN,CIT2 TOR yeast,MEP2-GFP yeast,Cmpd fluor yeast,Mdr1 pump inh,Cdr2 pump inh,Cdr1 pump inh
O=[N+]([O-])c1ccc(-c2csc3[n+]2CCS3)cc1,94.9,-0.1,93.1,96.5,97.0,98.3,/,/,/,/
COCO/C=C(\NC(C)=O)c1ccccc1,108.1,1.0*,99.1,110.5,100.2,97.8,114.6,-0.3,104.2,0.0
COC(=O)C1=C(C)Nc2c(c(=O)n(C)c(=O)n2C)C1c1ccc(Cl)cc1 (stereo not given),102.2,22.2*,107.8,96.9,98.8,103.2,101.4,-0.1,95.6,-0.1
O=C(NC(=S)Nc1ccc2[nH]c(=O)[nH]c2c1)c1cncc(Br)c1,100.9,0.8*,100.6,100.7,106.6,102.2,103.4,-0.3,101.5,-0.1
COc1ccc(CCN2C(=O)CSC2=Nc2ccc(C)cc2C)cc1OC,100.6,0.0,97.9,100.5,90.5,94.8,/,/,/,/
CC(C)C(=O)N1CCN(c2ccc(NC(=O)COc3ccccc3[N+](=O)[O-])cc2)CC1,104.0,-0.1,91.5,110.0,99.2,104.1,/,/,/,/
COc1ccc(-c2cc(C(=O)Nc3ccc(OC)c(OC)c3)no2)cc1,98.6,1.4*,106.1,105.2,114.9,134.8,102.2,-0.6,108.3,0.1
CCCCCCCCCCCCCCCC[n+]1ccc(/C=N/O)cc1,85.4,2.0*,92.9,117.8,94.4,95.6,108.3,-0.2,118.0,0.0
CCOC(=O)Cn1c(C)[n+](CC(=O)c2ccccc2)c2ccccc21,109.0,0.0,100.2,134.9,109.7,106.1,/,/,/,/
Cc1nn2c3c(cnc2c1-c1ccccc1)C(=O)CCC3,95.8,0.6*,101.5,110.7,85.9,107.0,105.8,-0.1,102.9,-0.1
